From PubChem BioAssay come the findings set out here.

Molecules are shown by their SMILES. Activity calls are given as the source filed them.

Experiment [1] concerns Human papillomavirus type 1a protein E7 (residues 44-93). Put plainly: small molecules binding HPV E7 44-93 – biochemical, small-molecule microarray, residues 44-93, 635 nm fluorescence, primary screen (AID 1108).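 Also: E7 fragment applied at 1 µg/mL in TBST for 1 h at 4 C; score combines spot fluorescence with its signal to noise ratio.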 To be noted: fluorescence 635 nm, higher = more signal.
Experiment [2] can be described thus: hepatitis C replication reporter changes, two-sided – Huh7 cells, luciferase reporter, HCV replication inhibitor project, primary screen (AID 1109).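 Also: huh7 hepatoma cells harbouring a luciferase neomycin HCV replicon reporter; luciferase luminescence as measure of HCV replicon replication; test concentration not given here.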 To be noted: Huh7 HCV replicon luciferase reporter, 48 h; higher = more signal.
The target of experiment [3] is Left-right determination factor 2 (Homo sapiens) (UniProt O00292). Put plainly: small molecules binding LEFTY2 protein – biochemical, small-molecule microarray, 635 nm fluorescence scan, primary screen (AID 1110). To be noted: higher = more signal.
The target in experiment [4] is Calmodulin-1 (Homo sapiens) (UniProt P0DP23). Put plainly: small molecules binding calmodulin-1 with EGTA – biochemical, small-molecule microarray, Cy5-labelled CALM1, profiling panel (AID 1111).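 Also: labelled calmodulin applied in Tris saline Tween buffer holding calcium plus EGTA and DTT.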 Conditions: Cy5-CALM1 binding fluorescence, higher = more signal.
For experiment [5] the target is unchanged. Put plainly: small molecules binding Ca-loaded calmodulin-1 – biochemical, small-molecule microarray, Cy5-labelled CALM1, plus calcium, artefact control for SMM control-protein annotation, profiling panel (AID 1112).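 Also: score merges spot fluorescence with signal to noise from triplicate slides.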 Conditions: Cy5-CALM1 binding fluorescence, higher = more signal.
The nature of experiment [6]: probe aWnt5a binding to arrayed compounds – biochemical, biotinylated probe, 635/667 nm fluorescence, primary screen (AID 1113).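 Also: score merges 667 nm fluorescence intensity with signal-to-noise per printed feature.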 Conditions: small-molecule microarray, higher = more signal.
Experiment [7] can be described thus: probe aShh binding to arrayed compounds – biochemical, biotinylated probe, 635/667 nm fluorescence, primary screen (AID 1114).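 Also: probe is biotin-labelled aShh protein from a stem cell growth factor screen; measures binding of labelled protein to compounds printed on the slide; score merges feature fluorescence at 667 nm with signal-to-noise.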 To be noted: small-molecule microarray, higher = more signal.
Experiment [8] can be described thus: probe aNog binding to arrayed compounds – biochemical, biotinylated probe, 635/667 nm fluorescence, primary screen (AID 1115).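 Also: probe is biotinylated aNog protein used at 0.15 µg/mL for 1 h at 4 C; z-score combines 667 nm fluorescence of each spot with its signal to noise.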 Conditions: small-molecule microarray, higher = more signal.
Experiment [9] has as its target Torsin-1A-interacting protein 1 (Homo sapiens) (UniProt Q5JTV8). Put plainly: compound microarray binding of lysate hLAP1 – cell lysate, small-molecule microarray, COS7 lysate, 635/667 nm fluorescence, primary screen (AID 1116). To be noted: 635 nm fluorescence, higher = more signal.
The target of experiment [10] is Alpha-bungarotoxin (Bungarus multicinctus) (UniProt P60615). Put plainly: compounds binding labelled alpha-BTX control protein – biochemical, small-molecule microarray, Alexa647 label, 635/667 nm fluorescence, artefact control for SMM control protein annotation, profiling panel (AID 1117). To be noted: alpha-BTX-A647 binding fluorescence, higher = more signal.
Experiment [11] concerns the target Albumin (Bos taurus) (UniProt P02769). Put plainly: compounds binding labelled BSA control protein – biochemical, small-molecule microarray, Alexa647 label, 635/667 nm fluorescence, artefact control for SMM control protein annotation, profiling panel (AID 1118).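 Also: score merges 667 nm emission intensity and signal-to-noise per printed compound spot.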 To be noted: BSA-A647 binding, fluorescence 635 nm, higher = more signal.
Experiment [12] can be described thus: probe aXIP binding to arrayed compounds – biochemical, NeuroSMM set, 635/667 nm fluorescence, primary screen (AID 1119).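 Also: probe is the protein aXip251-270 applied at 1 µg/mL to compound-printed slides; binding of probe to printed compounds measured as 667 nm fluorescence plus signal to noise.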 To be noted: small-molecule microarray, higher = more signal, called active from +8 up or from −8 down.
Experiment [13] can be described thus: probe aNOTCH3 binding on compound microarray – biochemical, small-molecule microarray, 635/667 nm fluorescence, primary screen (AID 1120).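 Also: probe is a biotin-tagged antibody raised against NOTCH3 rather than NOTCH3 protein; score merges spot fluorescence near 667 nm with spot signal to noise.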 To be noted: higher = more signal.
A short description of experiment [14]: probe aNOTCH2 binding on compound microarray – biochemical, small-molecule microarray, 635/667 nm fluorescence, primary screen (AID 1121).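 Also: score merges feature fluorescence read at 667 nm with its signal to noise.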 Conditions: higher = more signal.
The target in experiment [15] is Carbonic anhydrase 2 (Homo sapiens) (UniProt P00918). Put plainly: compounds binding carbonic anhydrase 2 – biochemical, small-molecule microarray, Alexa647-labelled CAII, profiling panel (AID 1122). To be noted: CAII-A647 binding fluorescence, higher = more signal.
Experiment [16] can be described thus: COS7 lysate on small-molecule microarray, probe aHis, 635 nm (AID 1123).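 Also: z-score combines 667nm fluorescence intensity with signal-to-noise per printed compound spot.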 To be noted: COS7 cell lysate, fluorescence, higher = more signal.
The nature of experiment [17]: probe aLAP1 signal on lysate-treated microarray – cell lysate, small-molecule microarray, COS7 lysate, primary screen (AID 1124).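 Also: lysate comes from COS7 cells expressing LAP1 and is applied at 0.3 µg/mL; score merges spot fluorescence near 667 nm with signal-to-noise over triplicate slides.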 Conditions: probe aLAP1, fluorescence, higher = more signal.
Experiment [18] deals with Sam68 (KHDRBS1). Put plainly: compounds binding KHDRBS1 protein – biochemical, small-molecule microarray, 635 nm fluorescence, primary screen (AID 1125).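 Also: score merges 667 nm channel intensity with signal to noise over triplicate slides.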 Conditions: higher = more signal.
The subject of experiment [19] is Chordin-like protein 2 (CHRDL2). Put plainly: compounds binding chordin-like 2 – biochemical, small-molecule microarray, 635 nm fluorescence, primary screen (AID 1126).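 Also: printed compound slides probed with Chrdl2 protein at 4 µg/mL for 1 h at 4 C; score merges 667 nm emission intensity with signal to noise over three replicate slides.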 To be noted: fluorescence 635 nm, higher = more signal.
Experiment [20] concerns the target Concanavalin-A (Canavalia ensiformis) (UniProt P02866). Put plainly: compounds binding concanavalin A lectin – biochemical, small-molecule microarray, Alexa647 label, 635 nm, artefact control for SMM control protein annotation, primary screen (AID 1127).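 Also: z combines 667 nm emission intensity with signal-to-noise across three replicate slides.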 Conditions: ConA-A647 binding fluorescence, higher = more signal.

Sequence of Alpha-bungarotoxin (Bungarus multicinctus) (P60615 whole entry, looked up): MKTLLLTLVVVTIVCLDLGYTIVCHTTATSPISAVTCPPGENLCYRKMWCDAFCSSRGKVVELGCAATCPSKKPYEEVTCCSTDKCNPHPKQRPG
Sequence of Albumin (Bos taurus) (P02769 whole entry, looked up): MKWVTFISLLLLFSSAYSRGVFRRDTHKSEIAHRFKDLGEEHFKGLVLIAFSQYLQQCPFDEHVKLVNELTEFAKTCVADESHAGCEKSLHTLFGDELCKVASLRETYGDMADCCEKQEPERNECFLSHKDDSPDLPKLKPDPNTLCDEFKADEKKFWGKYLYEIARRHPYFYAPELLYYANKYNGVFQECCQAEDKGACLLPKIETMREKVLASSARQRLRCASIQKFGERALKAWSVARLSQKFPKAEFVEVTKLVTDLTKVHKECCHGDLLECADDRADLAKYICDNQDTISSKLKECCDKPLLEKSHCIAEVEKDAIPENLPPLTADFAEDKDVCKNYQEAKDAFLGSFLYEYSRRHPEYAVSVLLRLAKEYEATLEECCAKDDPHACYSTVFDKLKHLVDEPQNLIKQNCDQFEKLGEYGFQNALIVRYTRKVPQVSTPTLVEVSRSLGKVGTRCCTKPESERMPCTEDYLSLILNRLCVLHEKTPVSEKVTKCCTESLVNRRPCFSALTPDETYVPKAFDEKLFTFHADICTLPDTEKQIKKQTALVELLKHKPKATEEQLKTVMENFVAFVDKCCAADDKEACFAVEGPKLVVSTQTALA
Sequence of Left-right determination factor 2 (Homo sapiens) (O00292 whole entry, looked up): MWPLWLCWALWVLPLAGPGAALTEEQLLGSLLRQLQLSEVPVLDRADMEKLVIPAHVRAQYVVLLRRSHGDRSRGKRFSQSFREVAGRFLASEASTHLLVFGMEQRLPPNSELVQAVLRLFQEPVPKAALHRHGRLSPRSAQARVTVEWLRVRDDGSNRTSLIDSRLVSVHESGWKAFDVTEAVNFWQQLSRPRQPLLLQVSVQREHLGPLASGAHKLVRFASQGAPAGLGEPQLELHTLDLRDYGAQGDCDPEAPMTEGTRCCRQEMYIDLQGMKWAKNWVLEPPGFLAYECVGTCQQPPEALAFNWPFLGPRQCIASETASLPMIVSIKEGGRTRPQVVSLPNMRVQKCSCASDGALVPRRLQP
Sequence of Torsin-1A-interacting protein 1 (Homo sapiens) (Q5JTV8 whole entry, looked up): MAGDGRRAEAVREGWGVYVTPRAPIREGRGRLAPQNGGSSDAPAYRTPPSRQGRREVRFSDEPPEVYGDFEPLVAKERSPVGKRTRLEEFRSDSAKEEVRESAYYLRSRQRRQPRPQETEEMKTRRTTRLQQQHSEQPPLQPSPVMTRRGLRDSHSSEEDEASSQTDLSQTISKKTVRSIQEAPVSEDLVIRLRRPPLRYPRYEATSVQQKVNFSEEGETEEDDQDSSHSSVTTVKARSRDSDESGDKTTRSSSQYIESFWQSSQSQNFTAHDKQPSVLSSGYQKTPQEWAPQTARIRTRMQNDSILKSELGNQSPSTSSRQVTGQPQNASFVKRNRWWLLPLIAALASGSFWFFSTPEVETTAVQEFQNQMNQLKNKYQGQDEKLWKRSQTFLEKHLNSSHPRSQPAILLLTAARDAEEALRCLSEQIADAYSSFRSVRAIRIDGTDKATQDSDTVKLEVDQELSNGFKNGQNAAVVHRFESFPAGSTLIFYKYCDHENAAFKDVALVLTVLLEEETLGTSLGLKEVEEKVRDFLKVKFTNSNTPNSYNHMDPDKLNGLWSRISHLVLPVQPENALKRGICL
Sequence of Concanavalin-A (Canavalia ensiformis) (P02866 whole entry, looked up): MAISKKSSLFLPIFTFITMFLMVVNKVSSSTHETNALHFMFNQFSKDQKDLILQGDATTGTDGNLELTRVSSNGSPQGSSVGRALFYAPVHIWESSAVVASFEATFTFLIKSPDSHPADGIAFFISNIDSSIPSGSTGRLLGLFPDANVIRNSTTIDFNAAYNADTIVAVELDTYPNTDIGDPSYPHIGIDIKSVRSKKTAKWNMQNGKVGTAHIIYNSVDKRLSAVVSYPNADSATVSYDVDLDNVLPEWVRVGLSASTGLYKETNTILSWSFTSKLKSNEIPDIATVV

On to `COC(=O)C(CC#Cc1ccc2c(c1)[C@]1(C(=O)N2)[C@H](c2ccc(O)cc2)N2[C@H](c3ccccc3)[C@H](c3ccccc3)OC(=O)[C@H]2[C@@H]1C(=O)Nc1nc2ccccc2s1)C(=O)OC`, for which the composite z-score is 1.39 in experiment [1]; 0.651 in experiment [3]; 1.26 in [4]; 0.213 in [5]; 0.0998 in [6]; 0.191 in [7]. For the same compound, the composite z-score in experiment [8] was 0.535; in experiment [9], 1.63; in experiment [10], 1.62; in experiment [11], 0.847; in experiment [13] it was 0.138; in experiment [14] it was -0.0454. Moreover, the composite z-score in experiment [15] worked out at 0.556; in experiment [16] it was 2.21; in experiment [17], 0.445; in experiment [18], 1.31; in experiment [19] it was 0.806; in experiment [20], 1.12. Besides, the z-score in [2] was -0.322. In addition, the composite Z-score in experiment [12] is -0.516 (inactive).
In the case of `CN1C(=O)C2C=CC(C(O)c3cc(C(F)(F)F)cc(C(F)(F)F)c3)N(N3CCCCC3)C2C1=O` (stereo not given), the composite z-score in experiment [1] was 1.24; in experiment [3], -0.599; in [4], 1.34; in experiment [5] it was 0.769; in experiment [6], 0.0775; in [7] it was 0.42. The composite z-score is 1.15 in [8]; 0.287 in experiment [9]; 0.49 in experiment [10]; 0.712 in experiment [11]; 0.0488 in experiment [13]; -0.0467 in experiment [14]. The composite z-score is 0.551 in [15]; 1.79 in experiment [16]; -0.33 in experiment [17]; 1.08 in experiment [18]; -0.672 in experiment [19]; 0.768 in experiment [20]. The z-score in experiment [2] is -0.353. In experiment [12], the composite Z-score is 2.11 (inactive).
As to `O=C(NCc1ccccc1)[C@@]1(CCS(=O)(=O)c2ccccc2)N=C(c2ccc(OCCCO)cc2)O[C@H]1c1ccccc1`, the composite z-score in [1] was 1.44; in experiment [3], -0.125; in [4], 1.43; in experiment [5] it was 0.112; in experiment [6] it was 0.111; in [7], 0.0055. Also, the composite z-score was -0.0597 in [8]; 1.32 in experiment [9]; 2.03 in experiment [10]; 1.01 in experiment [11]; 0.471 in experiment [13]; -0.0128 in [14]. For the same compound, the composite z-score is 0.615 in experiment [15]; 3.07 in [16]; 0.557 in experiment [17]; 1.29 in experiment [18]; -0.481 in experiment [19]; 1.16 in experiment [20]. In addition, the z-score in experiment [2] is -2.25. For the same compound, in experiment [12], the composite Z-score is 0.198 (inactive).
For `C=CC[C@@]1(C(=O)NCc2ccccc2)N=C(c2ccc(OCCCO)cc2)O[C@@H]1c1ccccc1N=[N+]=[N-]`, the composite z-score was 1.25 in experiment [1]; -0.258 in [3]; 1.17 in experiment [4]; 0.399 in [5]; 0.0839 in experiment [6]; 0.171 in experiment [7]. In addition, the composite z-score in experiment [8] is 1.74; in experiment [9] it was 1.44; in experiment [10], 1.82; in experiment [11] it was 0.98; in [13], 0.355; in experiment [14], 0.0186. Also, the composite z-score was 0.712 in [15]; 3.18 in experiment [16]; 0.736 in experiment [17]; 1.3 in experiment [18]; -0.623 in experiment [19]; 0.906 in experiment [20]. Also, in experiment [2], the z-score was -0.874. Besides, the composite Z-score in experiment [12] is -0.108 (inactive).
Take `C=C(CCCC)C(=O)CC[C@H](OC(=O)c1cccnc1)c1ccccc1OCCO`: the composite z-score in experiment [1] was -0.935; in experiment [3], -0.154; in experiment [4], -0.398; in experiment [5], -0.95; in experiment [6], -0.0758; in experiment [7], -0.102. Further, the composite z-score is -0.136 in experiment [8]; -0.0529 in experiment [9]; -0.0583 in experiment [10]; 0.287 in experiment [11]; -0.0345 in [13]; -0.161 in experiment [14]. The composite z-score in experiment [15] is 0.268; in experiment [16], 0.232; in experiment [17], 0.259; in [18] it was -0.546; in experiment [19] it was 0.335; in [20] it was 0.277. The compound further yielded a z-score in experiment [2] of -2.46. Further, the composite Z-score in [12] was 1.71 (inactive).
